# About 83,000 compounds went through this panel and 20% of them were active in at least one assay; those are over-represented in the sample as a whole.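 Values shown are percent growth following 48 h exposure of cells in 96-well plates to a single concentration of compound; below 10 was considered active.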 The source made the active and inactive calls.
# System: HL-60(TB) leukemia
# Assay: NCI-60 one-dose screen, 48 h (100 = growth as untreated, 0 = no growth, -100 = all killed)
# Details: 10 µM unless noted
row,SMILES,growth
1,COc1ccc(-c2cc(-c3ccc(OC)cc3)nc(NCCCNc3ccnc4cc(Cl)ccc34)n2)cc1,-37.7% (active)
2,C/C=C(/C)C(=O)OC1C=C(CO)C(=O)C(OC(=O)/C(C)=C\C)C1C(C)C (stereo not given),-32% (active)
3,CCOC(=O)C1C(C(=O)OCC)C2C(=O)C3C(C(=O)OCC)C(C(=O)OCC)C3C(=O)C12 (stereo not given),96.7% (inactive)
4,CC(Br)C(OC(=O)c1ccccc1Cl)c1cc2c(cc1Br)OCO2 (stereo not given),103% (inactive)
5,COc1ccc(OCC(=O)OC(C)C)cc1,90% (inactive)
6,CCOC(=O)CSc1nc(-c2cc(OC)ccc2OC)cc(-c2ccc(OC)cc2)c1C#N,98.5% (inactive)
7,Cc1ncc(C(=O)Nc2ccc(CN3CCN(C)CC3)c(C(F)(F)F)c2)cc1C#Cc1c(N)ncc2ccc(C#N)cc12,45.8% (inactive)
8,COc1ccc(CNCCN2C(=O)c3ccc4c5c(ccc(c35)C2=O)C(=O)N(CCNCc2ccc(OC)c(OC)c2OC)C4=O)c(OC)c1OC,-43.2% (active)
9,NC(N)=N/N=C/c1ccc(Br)cc1,-0.0458% (active)
10,COC(=O)[C@@H]1CC[C@]2(C)[C@H](CC[C@@H]3O[C@@]32C)[C@@]1(C)CC(=O)c1ccoc1,89.8% (inactive)
11,Cc1ccc(NC(=O)C(Cl)Cl)cc1,-48.8% (active)
12,O=c1[nH]c(NCc2ccccc2)nc2nc(Nc3ccc(NC(=S)Nc4ccccc4)cc3)nc(-c3ccc(O)cc3O)c12,98.4% (inactive)
13,Cc1nc2ccc(CN(C)c3ccc(C(=O)N[C@@H](CCC(=O)O)C(=O)O)s3)cc2c(=O)[nH]1,27.9% (inactive)
14,O=C1C(Cl)=C(SC2=NCCN2)C(=O)c2ccccc21,81.4% (inactive)
15,CC1CCCCC[N+]12CCCC2 (stereo not given),102% (inactive)
16,C=C1C(=O)O[C@H]2[C@H]1CC/C(COC(=O)c1cn(C)c3ccccc13)=C\CC[C@@]1(C)O[C@@H]21,2.98% (active)
17,COc1cc(-c2nc3occn3c2-c2ccnc(NCCCNS(=O)(=O)c3ccccc3)n2)ccc1F,39.6% (inactive)
18,CCOC(=O)c1c(CN2CCN(C)CC2)nc2ccc(Cl)cc2c1-c1ccccc1,26.5% (inactive)
19,CC(C)(C)CC(C)(C)Nc1c(-c2c(O)c3ccccc3oc2=O)nc2sccn12,99.7% (inactive)
20,COc1ccc(Nc2nc(N)nc3c(=O)[nH]ccc23)cc1,96.1% (inactive)

row,SMILES,growth
1,COC(=O)[C@H]1Cc2c([nH]c3ccccc23)[C@@H](c2cccs2)N1,99.7% (inactive)
2,CN(C(=O)NCc1cccc(F)c1Cl)[C@H](COC(=O)Nc1cc2ccccc2cn1)CC(O)CO (stereo not given in full),90.5% (inactive)
3,COc1cc(C(=O)/C=C/c2sc(Cl)nc2Cl)cc(OC)c1OC,23.4% (inactive)
4,CN1CCN(c2ccc3nc(-c4[nH]ncc4Nc4ncnc5c4OCCCN5)[nH]c3c2)CC1,-28.7% (active)
5,O=C(Cc1nc2ccc([N+](=O)[O-])cc2nc1CC(=O)c1cccnc1)c1cccnc1,67.5% (inactive)
6,O=C(O)COc1ccc(Cl)c(Cl)c1,111% (inactive)
7,COc1ccc(-c2nc(SCCC(C)C)nc(N/N=C\c3cccc(Cl)c3)c2C#N)cc1,82% (inactive)
8,COc1ccc2cc(-c3nc4ccccc4[nH]3)c(=O)oc2c1,81.2% (inactive)
9,CC(C)C[C@H](C(=O)N[C@H](C(N)=O)C(C)C)N1CC=CCN(OCc2ccccc2)S1(=O)=O,119% [2.5 µM] (inactive)
10,CCN(CC)c1ccc(C2=NN(C(C)=O)C(c3cc(OC)c(OC)c(OC)c3)C2)cc1 (stereo not given),-42% (active)
11,NCCCNc1nc2ccccc2c2c(=O)c3cc(F)ccc3sc12,-28.1% (active)
12,COc1ccc(C(=O)c2sc3nc4c(c(-c5cccnc5)c3c2N)CCCC4)cc1OC,86.6% (inactive)
13,COC12CC(=O)C(C(C)=O)=C(O)C1(C)c1c(O)c(C)c(O)c(C(C)=O)c1O2 (stereo not given),61.7% (inactive)
14,Nc1c(C(=O)Nc2c(Cl)cccc2Cl)sc2nc3c(cc12)C(=O)CCC3,11.5% (inactive)
15,c1cncc(CNc2ccccc2-c2nnc(Nc3ccc4c(c3)OCO4)o2)c1,-22.5% (active)
16,O=c1oc2ccc(I)cc2c(=O)n1-c1ccc(I)cc1F,-49.1% (active)
17,Cc1nc2c(-c3cnc(N)nc3)nc(N3CCOCC3)nc2n1C(C)C,10.8% (inactive)
18,CCCCn1c(-c2ccc(O)cc2)cn2c3c(=O)[nH]c(=O)n(C)c3nc12,48.9% (inactive)
19,O=C(O)c1ccc2c(c1)C(=O)N(Cc1ccccc1)C2=O,93.1% (inactive)
20,CCc1cccc2c1S/C(=C/c1ccc(Cl)cc1)C2=O,93.5% (inactive)

# From PubChem BioAssay (NCI)
